# Measured values from article PMC4336329 (PLoS ONE, 2015).
# Among all 310,000 compounds or so, about 2,200 (0.71%) showed an effect of 50% or more. Effects have a minus sign here. The sample as a whole holds a higher share of strong results than the screen did.
# Molecular target: human ether-à-go-go-related gene (hERG) potassium channel (human, UniProt Q12809)
# Assay: primary screen, population patch clamp on CHO cells stably expressing hERG; higher = less effect of the substance
# Sequence of human ether-à-go-go-related gene (hERG) potassium channel (Q12809 whole entry, looked up): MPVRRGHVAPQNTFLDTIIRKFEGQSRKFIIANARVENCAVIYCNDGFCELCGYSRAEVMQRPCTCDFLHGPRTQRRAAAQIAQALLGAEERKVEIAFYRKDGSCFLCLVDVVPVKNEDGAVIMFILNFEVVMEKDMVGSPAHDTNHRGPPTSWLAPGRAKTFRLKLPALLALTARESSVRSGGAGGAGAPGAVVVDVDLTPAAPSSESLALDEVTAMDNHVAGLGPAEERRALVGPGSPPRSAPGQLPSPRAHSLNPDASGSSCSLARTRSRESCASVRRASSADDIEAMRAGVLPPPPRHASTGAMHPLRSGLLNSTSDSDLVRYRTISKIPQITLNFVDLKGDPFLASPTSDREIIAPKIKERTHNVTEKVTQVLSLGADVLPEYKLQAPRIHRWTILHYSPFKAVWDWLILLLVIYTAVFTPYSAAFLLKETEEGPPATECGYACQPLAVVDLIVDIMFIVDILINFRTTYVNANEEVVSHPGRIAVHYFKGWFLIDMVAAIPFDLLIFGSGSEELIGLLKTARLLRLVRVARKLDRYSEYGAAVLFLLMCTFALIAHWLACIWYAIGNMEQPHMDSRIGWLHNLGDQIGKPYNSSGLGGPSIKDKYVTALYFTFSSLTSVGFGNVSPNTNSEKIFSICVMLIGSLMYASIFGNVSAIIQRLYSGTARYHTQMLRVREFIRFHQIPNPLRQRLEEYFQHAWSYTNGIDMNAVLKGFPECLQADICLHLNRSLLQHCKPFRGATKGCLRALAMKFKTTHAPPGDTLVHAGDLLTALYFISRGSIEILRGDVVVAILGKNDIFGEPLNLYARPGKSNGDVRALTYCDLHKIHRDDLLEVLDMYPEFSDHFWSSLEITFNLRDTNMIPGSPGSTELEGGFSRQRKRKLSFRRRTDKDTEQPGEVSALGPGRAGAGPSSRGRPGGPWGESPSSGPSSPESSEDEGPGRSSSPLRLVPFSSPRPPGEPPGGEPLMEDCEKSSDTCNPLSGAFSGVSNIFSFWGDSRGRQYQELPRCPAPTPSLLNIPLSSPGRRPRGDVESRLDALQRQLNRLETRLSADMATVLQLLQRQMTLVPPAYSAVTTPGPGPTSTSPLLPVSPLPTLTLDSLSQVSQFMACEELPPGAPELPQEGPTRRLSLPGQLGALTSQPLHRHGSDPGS
row,Structure (SMILES),"hERG current change (%, negative = inhibition) at 1uM [%]"
1,COc1ccc(CNC(=O)CSc2nnc3c(n2)[nH]c2ccc(OC)cc23)cc1,11.1
2,CCC(C)[C@H](NC(=O)[C@@H]1CSC2c3ccccc3C(=O)N21)C(=O)N1CCCCC1 (stereo partly shown),8.7
3,CCN(C(=O)/C=C/c1ccc(OC)cc1)C1CCS(=O)(=O)C1 (stereo not shown),-3.05
4,CNC(=S)Nc1cc(C(F)(F)F)ccc1Cl,-4.86
5,CCOc1ccc(C2NC(=O)c3n[nH]c(C)c32)cc1 (stereo not shown),9.09
6,O=C(NCCN1CCN(C(=O)c2ccc(Br)cc2)CC1)c1ccc(Br)cc1,-63.5
7,O=C(NC1CCN(CC(=O)N(c2ccccc2)c2ccccc2)CC1)c1ccc([N+](=O)[O-])cc1,-78.6
8,O=C(CN1CCN(c2ccc(Cl)cc2)CC1)NCc1ccccc1,-23.6
9,O=C(N/C(=C\c1ccc([N+](=O)[O-])cc1)C(=O)N1CCCCC1)c1ccco1,-41.5
10,OC(COC(c1ccccc1)c1ccccc1)CN1CCc2ccccc2C1 (stereo not shown),-75.3
11,Cc1cc(C)c(S(C)(=O)=O)c(S(=O)c2ccc(Cl)cc2)n1 (stereo not shown),3.19
12,COc1ccc(CCNC(=O)Cn2c([N+](=O)[O-])cnc2C)cc1OC,8.24
13,Cl.O=C(c1ccccc1)c1coc2ccc(O)c(CN3CCOCC3)c12,-21
14,Cc1ccc(COc2coc(CN3CCN(C(=O)c4ccco4)CC3)cc2=O)cc1,-16.4
15,COc1cccc(NC(=O)CN2CCN(CC(=O)Nc3ccccc3Cl)CC2)c1,-21.1
16,COC(=O)c1sccc1NC(=O)Nc1cccc(F)c1,9.69
17,Cn1c(=O)c2c(nc(N3CCCC3)n2C)n(C)c1=O,12.6
18,Cc1cc(N2CCN(S(=O)(=O)c3ccc(Cl)cc3)CC2)c2ccccc2n1,-80.8
19,CN(C(=O)c1ccc(S(=O)(=O)N2CCCCC2)cc1)C1CCS(=O)(=O)C1 (stereo not shown),-3.22
20,CN(C)C=NC(=O)/C(C#N)=C1\CCc2ccccc2N1,0.195
21,CCOC(=O)C1(CCOc2ccccc2)CCN(C(=O)CCSC)CC1,-11.3
22,c1ccc(Cn2c3ccccc3c3nnc(SCCN4CCCCC4)nc32)cc1,-6.31

row,Structure (SMILES),"hERG current change (%, negative = inhibition) at 1uM [%]"
1,CCC(=O)Nc1ccc(NC(=S)NC(=O)/C=C/c2ccco2)cc1,6
2,CCN(CC)C(=O)CC(c1ccc2c(c1)OCO2)c1c(O)cc(OC)cc1OC (stereo not shown),5.47
3,O=[N+]([O-])c1ccc(N2CCN(CC3CCCCC3)CC2)cc1,-23
4,Cc1csc(NC(=O)CCCc2cccs2)n1,1.69
5,OC(COc1cccc2ccccc12)CN1CCCC1 (stereo not shown),-1.17
6,O=C(CCSc1nc2ccccc2o1)N1CCOCC1,8.39
7,CS(=O)(=O)n1nc(NCc2cccs2)nc1NCc1cccs1,10.5
8,CC1CCN(CC(C)OC(=O)c2ccc3c(c2)OCCO3)CC1.Cl (stereo not shown),3.75
9,O=C(NCCN1CCCCCC1)c1ccc(CS(=O)(=O)c2ccc(Br)cc2)o1,-37.9
10,COc1ccc(C2c3ccc4ccccc4c3Oc3ncn(CCO)c(=N)c32)cc1OC (stereo not shown),-13.9
11,CCN1CCN(c2ccc([N+](=O)[O-])cc2C(=O)c2ccc(Cl)cc2)CC1,-58.3
12,N#Cc1cc2c(=O)n3ccccc3nc2n(Cc2cccnc2)c1=O,2.54
13,N=c1c(C(=O)NCC2CCCO2)cc2c(=O)n3ccccc3nc2n1C1CCCC1 (stereo not shown),-72.2
14,COc1ccccc1N1CCN(C2CCCN(C(=O)CCC(=O)N(C)C)C2)CC1 (stereo not shown),-3.24
15,COc1ccccc1CCc1nnc(CCC(=O)N(C)Cc2cccc3cnccc23)o1,-53.3
16,O=C1CC2(CCN(C(=O)COc3ccc(Cl)cc3)CC2)Oc2ccccc21,-70.4
17,CN(CC(=O)Nc1cccc(F)c1)C(=O)c1cc(S(=O)(=O)N2CCCCC2)ccc1N1CCOCC1,3.68
18,Cc1cc(Cl)ccc1OCCCC(=O)N1CCN(C)CC1,0.322
19,CCOc1cccc(CN2CCC(n3nccc3NC(=O)c3ccc4c(c3)OCO4)CC2)c1,-1.26
20,Cc1cnc(CN(C)C(=O)CC2C(=O)NCCN2Cc2cccc(F)c2F)[nH]1 (stereo not shown),11.2
21,Cc1ccc(OCC(=O)N2CCN(Cc3ccc([N+](=O)[O-])cc3)CC2)cc1.O=C(O)C(=O)O,-85
